TDP1 cell noCPT: qHTS for Inhibitors of human tyrosyl-DNA phosphodiesterase 1 (TDP1): qHTS in cells in absence of CPT | Potency, µM (doses to about 46.2 µM), for the others: at the highest dose activity change, negative = growth inhibition, hits mostly inhibitors | hit rate 15% among 420,000 | DT40 Tdp1-/- hTDP1 cells, no CPT, ATP luminescence, 48 h; further: nearly all actives have a fitted effect of over 55% in size
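A cellular qHTS used chicken DT40 cells lacking endogenous Tdp1 but carrying stably transfected human TDP1. Compounds were applied without camptothecin, and cell growth kinetics were judged by ATP-dependent luminescence after ≥48 hr.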
TDP1 cell CPT: growth inhibition of DT40 Tdp1-/-;hTDP1 cells with camptothecin (screen for TDP1 inhibitors); chicken DT40 Tdp1-/-;hTDP1 cells + 20 nM CPT, ATP luminescence, 48 h; Potency, µM (titrated, usually from 46.2 µM), inactives show at the highest dose activity change, negative = growth inhibition, actives largely listed as inhibitors; hit rate 12% among 420,000; further: nearly all actives have a fitted effect of over 55% in size
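Chicken DT40 Tdp1-/- cells complemented with human TDP1, 400 cells/well, exposed to compounds plus 20 nM camptothecin for at least 48 h at 37 C; viability read as ATP content by CellTiter-Glo luminescence.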
HT1080NT lethal: kills 2HG-producing HT-1080-NT fibrosarcoma cells. HT-1080-NT fibrosarcoma viability, CellTiter-Glo ATP luminescence, 48 h. Potency, µM (doses to about 46.1 µM), for inactives: top-dose activity, negative = less viability, actives largely listed as cytotoxic. hit rate 1.6% among 360,000. AID 686970;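 further: NT is the 2HG producing partner of a matched IDH1 knockdown line; 0% = DMSO-treated cells and -100% = media-only wells without cells; nearly all actives have a fitted effect of over 55% in size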
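Viability of the 2HG-overproducing fibrosarcoma line after 48 hours of compound exposure at 37 degrees C was determined by luminescence with CellTiter-Glo, and concentration-effect curves were then fitted and categorized.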
KB-3-1 tox: kills parental KB-3-1 adenocarcinoma cells; Potency, µM (doses to about 46.1 µM), most hits filed as cytotoxic; KB-3-1 viability, CellTiter-Glo ATP luminescence, 72 h; hit rate 1.4% among 400,000; further: nearly all actives have a fitted effect of over 60% in size
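Here the drug-naive KB-3-1 line serves as comparator for MDR sub-line selectivity; cells received compound titrations, 72 h at 37 °C, then CellTiter-Glo readout.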
HT1080 IDH1KD tx: kills HT-1080 cells with IDH1 knockdown; HT-1080 IDH1 knockdown viability, ATP luminescence, 48 h; Potency, µM (doses to about 46.1 µM), for the others: at the highest dose activity, negative = toxicity, hits mostly cytotoxic; hit rate 2% among 360,000;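 further: 0% = DMSO wells and -100% = cell-free medium wells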
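Using the IDH1-knockdown HT-1080 line run in the same batch and compound series as the NT line, viability after 48 h at 37 °C was determined by CellTiter-Glo luminescence and expressed as % activity.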
KB-V1 cytotox: KB-V1 MDR subline cytotoxicity; hit rate 3.4% among 400,000; KB-V1 MDR cells viability, CellTiter-Glo, 72 h; Potency, µM (titrated, usually from 46.1 µM), most hits filed as cytotoxic; further: nearly all actives have a fitted effect of over 60% in size
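Compound-treated KB-V1 multidrug-resistant cells, 72 h, 37 degrees C; viability by CellTiter-Glo. Fitted qHTS curves give the values.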
The depositor's hits bear a star; i = inactive; ? = inconclusive; · = no result given; ! = a repeat was not active; [ ] = remark or other dose. Shown are actives, neighbours in structure and some others; about 19% of the full set was active somewhere. The call rests on the fitted dose curve; in most records, active means well fitted curve in the direction sought with a large enough effect; inconclusive means small, poorly fitted or top-dose-only effect, or another doubt; inactive means no such curve, though single readings can be large; an effect the other way counts as inactive or inconclusive. Unless noted, on the % scale 0 is the no-effect control and ±100 the full control effect; potency means the concentration at half of the fitted maximal effect.

SMILES	TDP1 cell noCPT	TDP1 cell CPT	HT1080NT lethal	KB-3-1 tox	HT1080 IDH1KD tx	KB-V1 cytotox
Cc1cc(-c2nc3ncccc3o2)ccc1NC(=O)c1ccc(Cl)cc1	1.7%	-21.1%	·	i	·	i
C/C=C\C(=O)Nc1cccc(C2=NOC3(C2)C[C@@H](C(N)=O)N(C(=O)CC(c2ccccc2)c2ccccc2)C3)c1 (some centres undefined)	16.4µM*	?	0.4%	i	-2.2%	i
O=C(NCc1ccccc1)c1ccc(Oc2ccc(C(=O)NCc3ccccc3)cc2)cc1	16.4µM*	?	-19.0%	i	?	i
COc1ccc(-c2ccc(CN3C(C(C)C)C(=O)N(Cc4cn(CCC5OCCCO5)nn4)CCS3(=O)=O)cc2)cc1OC (centres undefined)	?	?	-7.4%	i	6.0%	i
CC(C)Cn1c(N)c(C(=O)COC(=O)C2Cc3ccccc3CN2S(C)(=O)=O)c(=O)n(C)c1=O (centres undefined)	5.17µM*	6.51µM*	0.0%	·	-3.8%	·
CCOC(=O)COc1ccc(-c2nnn(CC(=O)Nc3ccccc3)n2)cc1	-16.1%	-6.8%	·	i	·	i
CCn1c(SCC(=O)Nc2cc(OC)ccc2OC)nnc1C1CCCCC1	-24.7%	29.1µM*	-11.1%	i	-4.9%[9.24 µM]	?
Cc1nn(-c2ccc(F)cc2)c(Cl)c1C(=O)OC(C)C(=O)N(C)C1CCCCC1 (centres undefined)	11.6µM*	?	-12.1%	?	-11.6%	i
COc1cc(Cc2cc(OC)c(O)c(OC)c2)cc(OC)c1O	20.6µM*	16.4µM*	-5.1%	?	?	?
O=C(NCc1cccc(Cl)c1)N1CCN(S(=O)(=O)c2ccccc2F)CC1	-18.0%	-18.2%	6.6%	i	0.0%	i
Clc1ccc(/C=N/Nc2nnc(-c3ncc[nH]3)c3ccccc23)cc1	20.6µM*	?	?	i	?	7.31µM*
O=C(NCCc1nnc2n1CCN(Cc1ccc(F)c(F)c1)CC2)c1ccoc1	-16.7%	7.8%	·	·	·	·
CCOC(=O)C1=C(CS(=O)(=O)c2cccc(C(F)(F)F)c2)NC(=O)NC1c1cccc(OC)c1 (centres undefined)	?	?	·	i	·	i
COC(=O)CSC1=C(C#N)C(c2ccccc2)CC(=O)N1 (centres undefined)	?	?	?	?	-28.9%	18.4µM*
CC(=O)c1cn(CC(=O)Nc2ccccc2C)c2ccccc12	6.51µM*	8.2µM*	-21.4%	i	-20.7%	?
COc1ccc(Nc2cc(C)nc3ncnn23)c(OC)c1	0.0%	-0.7%	17.0%	i	-1.5%	i
c1nc2n(n1)C1=C(CCCC1)C1(CCCCC1)N2	-9.9%	-7.6%	17.0%	i	19.2%	i
COc1cc2c(cc1OC)C(c1ccc(OC)c(OC)c1OC)CC(=O)N2 (centres undefined)	2.2%	-2.9%	10.6%	i	1.7%	i
CCOc1ccc(C(=O)NN2CCOCC2)cc1	31.5%	-2.4%	17.9%	i	14.3%	i
COc1ccc(CCN2C(=O)c3cccnc3C2=O)cc1OC	6.1%	-0.2%	8.8%	i	11.5%	i
COc1ccnc(CSC(N)=Nc2cccc(C(F)(F)F)c2)c1	16.4µM*	11.6µM*	0.9%	?	-6.6%	?
Cc1ccc(C(=O)O/N=C(\N)Cc2ccc([N+](=O)[O-])cc2)c(Cl)c1	23.1µM*	?	-4.3%	?	-1.7%	i
Cc1nc2ccccc2c(=O)n1/N=C/c1cccs1	?	?	14.7%	i	5.9%	i
CCC(C)NC(=O)c1ccc2c(c1)nc1n2CCCCC1 (centres undefined)	0.9%	-8.1%	·	·	·	·
O=S(=O)(c1ccccc1)C1(C2CC(c3ccccc3)=NO2)CC(O)C1 (centres undefined)	-4.1%	?	18.9%	i	19.1%	i
SMILES	TDP1 cell noCPT	TDP1 cell CPT	HT1080NT lethal	KB-3-1 tox	HT1080 IDH1KD tx	KB-V1 cytotox
CS(=O)(=O)N1CCN(c2ccccc2NC(=O)c2ccc(-c3ccc(Br)cc3)o2)CC1	?	?	-0.9%	i	?	2.59µM*
C1=C(c2ccc3c(c2)CN(Cc2cccn2-c2ncccn2)CCO3)Cc2ccccc21	-0.2%	?	·	·	·	·
COc1cccc(NC(=O)C2CCC2)c1	-1.5%	-4.0%	3.0%	i	0.6%	i
CCOC(=O)/C(C#N)=C\c1cn(C)c2ccccc12	-10.7%	24.8%	-12.3%	i	-13.3%	i
COc1cccc(CCNc2ncnc3sc(C(=O)N4CCOCC4)c(C)c23)c1	-28.9%	-8.0%	·	·	·	·
COc1ccc(C(=O)NCC(c2ccc3c(c2)OCO3)N2CCN(c3ccc(OC)cc3)CC2)cc1 (centres undefined)	5.8µM*	3.26µM*	-0.1%	i	-8.3%	i
CCOC(=O)c1c(C)oc2nc(C)nc(NCCc3ccc(OCC)c(OCC)c3)c12	13µM*	?	·	i	·	i
Cc1ccc(O)c(-c2cc(C(=O)Nc3ccc(S(=O)(=O)N4CC(C)OC(C)C4)cc3)[nH]n2)c1 (centres undefined)	23.1µM*	25.9µM*	?	?	-28.8%	?
COc1ccc(CN2CCC3(CCC(CNC(=O)c4ccnn4C)O3)CC2)c(C)c1C (centres undefined)	?	-29.2%	·	·	·	·
CCN1C(=O)[C@H]2[C@@H](c3ccc(OC)cc3)N[C@]3(CCCN(Cc4ccc(Br)cc4)C3=O)[C@H]2C1=O	25.9µM*	-8.2%	-8.7%	i	-3.9%	i
O=C(Nc1ccc(C2=NCCN2)cc1)c1ccc(C(=O)Nc2ccc(C3=NCCN3)cc2)c([N+](=O)[O-])c1	6.51µM*	6.51µM*	-0.7%	i	-7.6%	i
Cc1nc2cnc(N3CCNCC3)nc2n(CCC#N)c1=O	8.7%	1.2%	·	·	·	·
COC(=O)c1cc(=O)n(Cc2cccs2)c(=Nc2ccc(F)cc2)s1	20.6µM*	?	?	?	?	i
Cc1[nH]n(-c2ccccc2)c(=O)c1C(c1cccc([N+](=O)[O-])c1)c1c(C)[nH]n(-c2ccccc2)c1=O	20.6µM*	?	1.2%	i	-8.2%	i
CCCCCCCOc1ccc(C2(C)NC(=O)NC2=O)cc1 (centres undefined)	?	-26.6%	-16.6%	i	-3.7%	i

Compound activity (PubChem BioAssay)
